DAX1 inh: blocks DAX1 repression of SF-1 activated StAR promoter; hit rate 1.1% among 370,000; inhibition, % at 6.8 µM; HEK293T StAR-luciferase reporter, SF-1/DAX-1 repression relief; AID 652010;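 active means inhibition above the mean over all tested compounds plus 3 SD, cut at about 3.6% in these data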;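 further: 0% = DAX-1 cells with DMSO and 100% = cells lacking DAX-1 with DMSO; higher inhibition means more luminescence from relief of DAX-1 repression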
hgDAF-12 ag: activates the H. glycines DAF-12 receptor ligand-binding domain; HEK293 GAL4-hgDAF12 UAS-luciferase reporter, agonist luminescence; normalized to butyrate control; hit rate 1.8% among 370,000; activation, % at 6.8 µM;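 active means activation above a cutoff set at the mean of all screened compounds plus 3 SD, cut at about 10% in these data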;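 further: 0% = DMSO wells and 100% = sodium butyrate wells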
hcDAF-12 act: H. contortus DAF-12 activation, primary screen. HEK293 hcDAF-12 lit1-tk-luc reporter, luminescence; 0% DMSO, 100% Δ7-dafachronic acid. activation, % at 6.8 µM. hit rate 1.4% among 370,000;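 active means activation above the mean of all tested compounds plus 3 SD, cut at about 5.5% in these data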;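 further: 100% = response to 3 µM Δ7-dafachronic acid high control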
Wnt act: Wnt/beta-catenin pathway activation; activation, % at 9.35 µM; Wnt/beta-catenin reporter cell assay, activator, plate reader; hit rate 1.2% among 300,000; in the data active means activation above about 30%, passing the limit was not always enough;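 further: 0% = neutral control wells and 100% = positive control wells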
ssDAF12 agonist: activators of S. stercoralis DAF-12 nuclear receptor; HEK293 ssDAF-12/GRIP1 lit1-tk-luc reporter, luminescence; % of 3 µM dafachronic acid response; activation, % at 6.8 µM; hit rate 1% among 370,000; AID 652126;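 active means activation above the mean over all tested compounds plus 3 SD, cut at about 0.9% in these data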;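 further: 0% = DMSO-only wells and 100% = 3 µM delta7-dafachronic acid wells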
esBAF inh: blocks esBAF chromatin remodeling in mouse ES cells; Bmi1-luciferase knock-in reporter, 24 h; 100% = twice the neutral-well signal; reporter increase, % at 12.5 µM; hit rate 2% among 350,000; in the data active means activation above about 40%;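 further: 0% = median of the plate's neutral control wells and 100% = double that signal; a rise in the Bmi1 reporter signal indicates esBAF inhibition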
* hit, by the source's call; ? = inconclusive; . = no result shown. Compounds with a hit are over-represented: about 4.2% of the library has one in this group of screens.

SMILES | DAX1 inh | hgDAF-12 ag | hcDAF-12 act | Wnt act | ssDAF12 agonist | esBAF inh
COc1ccc(OCc2cc(C(=O)N3CCSCC3)no2)c(Cl)c1 | 3.9* | 10 | 3 | 27 | 0 | .
COc1ccc(C(=O)NNC(=O)Cc2coc3cc(OC)ccc23)cc1 | -1 | -5 | 1 | 2 | -1 | 5
Cc1ccsc1C(=O)OCC(=O)N1C(C)CCCC1C (configuration not stated) | -1 | 2 | 0 | 11 | 0 | 79*
CN1CCN(C(=O)C[C@H]2C=C[C@H](NC(=O)Cc3ccccn3)[C@@H](CO)O2)CC1 | . | . | . | . | . | -4
O=C(Nc1ccc(CN2CCOCC2)cc1)c1ccc(F)cc1 | 1 | 6 | 3 | 12 | 0 | 16
CCOC(=O)c1sc2nc3c(cc2c1N)COC(C)(C)C3 | 2 | 10 | 2 | 53* | -1 | .
O/N=C/CCn1c(=S)sc2ccccc21 | 1 | 1 | 1 | 5 | -1 | 7
Cc1noc(C)c1NC(=O)Nc1ccc2c(c1)C(=O)N([C@H](C)CO)C[C@@H](C)[C@@H](CN(C)C(=O)Nc1ccccc1)O2 | . | . | . | . | . | -2
COc1ccc(C(=O)NCc2ccc(-c3nc4ccccc4s3)cc2)cc1OC | 0 | 5 | -1 | 7 | 0 | 47*
COCCNc1nc2cc(-c3ccc(C)cc3)sc2c(=O)n1C | 3.8* | 12* | 3 | -1 | 1.0* | 55*
O=C(N[C@H]1CC[C@H](CCNS(=O)(=O)c2ccc(F)cc2)O[C@@H]1CO)c1cnccn1 | . | . | . | . | . | 6
CCOC(=O)c1c(Nc2ccc(OC)cc2)n[nH]c1C | 4.3* | 8 | 1 | 34* | 0 | .
C[C@@H]1CN([C@@H](C)CO)S(=O)(=O)c2ccc(-c3ccncc3)cc2O[C@H]1CN(C)C | . | . | . | . | . | 0
C[C@H]1CN([C@@H](C)CO)C(=O)CCCn2cc(nn2)CO[C@H]1CN(C)Cc1ccncc1 | . | . | . | . | . | -1
COc1cc(OC)c(C2=Nc3ccc(Br)cc3C(c3ccccc3)N2CC(=O)NN)cc1OC (configuration not stated) | -1 | -4 | -2 | 37* | -1 | .
COc1ccc(C2=NN(C(C#N)c3ccc(OC)c(OC)c3)C(c3ccccc3)C2)cc1 (configuration not stated) | 2 | 10 | 2 | 61* | 0 | 51*
C[C@H](CO)N1C[C@H](C)[C@@H](CN(C)C(=O)Nc2ccc(F)cc2)OCCCC[C@H](C)Oc2ccc(NC(=O)Nc3ccc4c(c3)OCO4)cc2C1=O | . | . | . | . | . | 50*
CCOc1ccc(N(CC(=O)Nc2ccc(OC)cc2)S(C)(=O)=O)cc1 | 1 | 7 | 2 | -1 | 0 | 33
O=C1OCC2=C1C(c1ccccc1)CC(=O)N2c1ccc(F)cc1 (configuration not stated) | 1 | 12* | -1 | 0 | -1 | .
COc1cccc(OCc2cc(C(=O)NCc3ccccn3)no2)c1 | 1 | 7 | 4 | 16 | 0 | 61*
CC1(C)Oc2ccc(NC(=O)c3ccco3)cc2O1 | 2 | 11* | 3 | . | 0 | ?
O=C(CCNC(=O)c1ccccc1Cl)Nc1nc(-c2ccccc2Cl)cs1 | 0 | 2 | 1 | 5 | -1 | 55*
Cc1ccc(-c2nc3c(c(=O)c4ccccc4n3C)c(=O)n2-c2ccc(F)cc2)cc1 | 0 | 0 | 5.6* | -1 | 0 | .
Cc1ccc(S(=O)(=O)N[C@@H]2CC[C@H](CCn3cc(C4CC4)nn3)O[C@H]2CO)cc1 | . | . | . | . | . | -1
CNC[C@@H]1Oc2ccc(NS(=O)(=O)c3ccc(OC)cc3)cc2CC(=O)N([C@@H](C)CO)C[C@@H]1C | . | . | . | . | . | 1
SMILES | DAX1 inh | hgDAF-12 ag | hcDAF-12 act | Wnt act | ssDAF12 agonist | esBAF inh
CC(C)(C)c1ccc(C(=O)Nc2ccc(F)cc2)s1 | 2 | 10 | 6.3* | 5 | 0 | .
COc1ccc(NC(=O)Nc2ccc3c(c2)C(=O)N([C@@H](C)CO)C[C@H](C)[C@@H](CN(C)C(=O)Nc2ccccc2)OCCCC[C@H](C)O3)cc1 | . | . | . | . | . | 2
CCC(=O)Nc1ccc(-c2cc3ccccc3oc2=O)cc1 | 1 | 4 | -1 | . | -1 | .
COc1cccc(NC(=O)c2ccccc2)c1 | 2 | 8 | 2 | 26 | -1 | 35
Cc1ccsc1C(=O)OCC(=O)NC1CCCCC1 | 3 | 11* | 3 | 12 | 0 | 63*
COc1ccccc1OCCn1c(=O)sc2ccccc21 | -1 | -1 | -2 | 10 | -1 | 0
Cc1ccc(C(=O)O)cc1NC(=O)Nc1ccc2c(c1)OCO2 | 0 | 7 | 0 | 4 | -1 | 12
COc1ccc(C(=O)c2c3ccc(OC)cc3[n+]([O-])n2Cc2ccc(C(N)=O)cc2)cc1 | 0 | 4 | 6.3* | 27 | 1 | 61*
CCOc1ccc(Nc2nc(N)c3ccccc3n2)cc1 | 2 | 8 | 4 | -2 | 1.4* | -74
CCCNC(=O)C[C@H]1CC[C@H]2[C@H](COc3ccc(NC(=O)Nc4cccc(C)c4)cc3C(=O)N2C)O1 | . | . | . | . | . | 1
COc1ccc(S(=O)(=O)N[C@@H]2C=C[C@H](CC(=O)NCc3ccccc3F)O[C@@H]2CO)cc1 | . | . | . | . | . | 5
CC(=O)Nc1ccc(-c2cc3ccccc3o2)cc1 | 3 | 10 | 5 | 56* | 0.9* | 27
O=C(c1ccc(Cl)c([N+](=O)[O-])c1)N(Cc1ccc(Cl)cc1)C1CCS(=O)(=O)C1 (configuration not stated) | 0 | -2 | 0 | 47* | -1 | .
CC(C)(C)NC(=O)NC(=O)COC(=O)c1c(F)cccc1Cl | 2 | 5 | 0 | 3 | -1 | 50*
CC(=O)c1cccc(NC(=O)c2cnccn2)c1 | 0 | -2 | 0 | 2 | -1 | 11
C[C@@H]1CN([C@@H](C)CO)C(=O)c2cc(NC(=O)CCCN(C)C)ccc2O[C@@H](C)CCCCO[C@H]1CN(C)Cc1ccccc1 | . | . | . | . | . | 1
CC(C)(C)c1cnnn1-c1ccc(NC(=O)c2ccc3c(c2)OCO3)cc1 | -1 | 1 | -1 | . | -2 | 44*
CCc1cccc2c(C(=O)CN3C(=O)NC4(CCCCC4)C3=O)c[nH]c12 | 3.9* | -8 | -1 | 5 | -2 | -52
C=CCOc1ccc(/C=C(\C#N)C(=O)Nc2ccccn2)cc1OC | 0 | -1 | -1 | -1 | -1 | -2
COc1ccc(-c2nc(CCl)cs2)cc1 | 2 | 5 | 4 | -1 | 0 | .
COc1ccc2nc(/N=C(\N)NC(=O)N3c4ccccc4Sc4ccccc43)nc(C)c2c1 | 0 | 2 | 2 | -3 | -2 | .
O=C(C[C@@H]1CC[C@H]2[C@@H](COC[C@@H](O)CN2C(=O)c2ccncc2)O1)NC1CCC1 | . | . | . | . | . | -1
COc1ccc2nc(NC(=O)CN3CCN(C)CC3)sc2c1 | 0 | 2 | 2 | . | -1 | 10
Fc1ccccc1C1CC(c2ccco2)=Nc2ccccc2S1 (configuration not stated) | 0 | 4 | 3 | 35* | 0 | 11
Cc1cc(C(=O)NCc2cccs2)no1 | 0 | 2 | 0 | . | -2 | 8

Source: PubChem (several laboratories)
